Hits are enriched below; roughly 2.5% of the tested compounds scored in any of these assays.
Akt phos inh – inhibitors of Akt phosphorylation. Neuro2A IGF-stimulated pAkt S473 HTRF, 20 min; stronger effect = lower value. activity change, % for hits at 50 µM. 0.32% of 360,000 active; in the data active = activity change below about -80%; inconclusive = mostly about -51% to -80%; also: % is scaled to controls: 0 for no effect and ±100 for the full control effect
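Neuro2A cells (4,500/well, DMEM with 0.5% FBS) were treated with compound at a single 50 µM final concentration, stimulated with 6 nM IGF for 20 min at 37 °C, and lysed. Phospho-Akt Ser473 was read by HTRF as 665/615 ratio ×10^4.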
Anesthetic bind – candidate novel general anesthetic via apoferritin binding; AID 485281; 0.074% of 350,000 active; Potency, µM (series often up to 77.5 µM), for inactives: at the highest dose activity change, negative = displacement, hits mostly inhibitors; apoferritin/1-aminoanthracene competitive binding, fluorescence; P02791; also: potency is read from the fitted curve at half-maximal effect; % is scaled to controls: 0 for no effect and ±100 for the full control effect; nearly all actives have a fitted effect of over 20% in size
Target sequence (P02791 2-175 limits assumed): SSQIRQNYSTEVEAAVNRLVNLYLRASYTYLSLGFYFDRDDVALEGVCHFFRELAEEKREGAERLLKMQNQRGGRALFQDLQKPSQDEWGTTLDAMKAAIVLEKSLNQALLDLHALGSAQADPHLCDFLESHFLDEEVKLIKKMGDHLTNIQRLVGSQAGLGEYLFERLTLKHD
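Apoferritin-based anesthetic binding model; compound displacement of fluorescent 1-AMA measured as endpoint fluorescence after 10 minutes at room temperature, scaled to free-ligand and complex controls.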
Mito fusion act – inhibitors of mitochondrial division or activators of mitochondrial fusion; S. cerevisiae fusion-defective mutant growth rescue, CellTiterGlo 48 h; Potency, µM (series often up to 46.1 µM), inactives show at the top dose growth rescue (activation), actives largely listed as activators; 0.23% of 320,000 active; also: potency is read from the fitted curve at half-maximal effect; % of control where 0% means no effect; nearly all actives have a fitted effect of over 45% in size
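Temperature-sensitive fusion-defective S. cerevisiae (e.g. fzo1-1, mgm1-5) were grown with compound in YPEG medium (3% ethanol, 3% glycerol) for 48 hours at 37C. Growth rescue was measured as viability by CellTiterGlo luminescence after 10 minutes at ambient.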
CCT chaperon mod – modulators of cytosolic chaperonin (CCT/TRiC) activity | purified chaperonin ATPase assay, HTRF ADP detection, 30 min | AID 651819 | activity change, % (no concentration beside the values), hits read low | 0.3% of 360,000 active; in the data active = activity change below about -30%; also: % is scaled to controls: 0 for no effect and ±100 for the full control effect
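We incubate TRiC, 40 or 20 nM final, with library compounds at 76 uM and 10 uM ATP for 30 min at 37 °C. ADP formed is detected with Transcreener HTRF reagents after 30 min at room temperature.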
aSyn yeast inh – rescues yeast growth from alpha-synuclein toxicity; Yeast expressing alpha-synuclein, growth rescue, BacTiter-Glo, 24 h; Potency, µM (highest dose often 46.1 µM), for the others: at the highest dose growth rescue (activation), hits mostly activators; 0.14% of 370,000 active; also: potency is read from the fitted curve at half-maximal effect; % of control where 0% means no effect; nearly all actives have a fitted effect of over 65% in size
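Readout is rescue of growth in alpha-synuclein-expressing yeast, so inhibitors of toxicity appear as activators. Growth after 24 hr at 30 deg C in galactose medium is quantified by luminescence.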
TDP43 rescue – rescues yeast growth from TDP-43 toxicity | 1.8% of 410,000 active | TDP-43 expressing yeast growth rescue, BacTiter-Glo, 24 h | Potency, µM (top dose mostly 46.1 µM), for inactives: at the top dose growth rescue (activation), usual class: activators | AID 652104; also: potency is read from the fitted curve at half-maximal effect; % of control where 0% means no effect; nearly all actives have a fitted effect of over 50% in size
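Luminescence from BacTiter-Glo reports growth of TDP-43-expressing yeast after 24 hr at 30 deg C with compound. Cells were raffinose-pregrown to mid-log, then seeded in galactose medium at OD600=0.02.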
Active calls of the source: *; i = inactive; ? = inconclusive; . = not tested or not shown; [ ] = dose if it differs, or a comment. Unless noted, calls follow the shape of the dose curve; as a rule, active = well fitted curve in the direction sought with a large enough effect; inconclusive = small, poorly fitted or top-dose-only effect, or another doubt; inactive = no such curve, though single readings can be large; an effect the other way counts as inactive or inconclusive.

SMILES	Akt phos inh	Anesthetic bind	Mito fusion act	CCT chaperon mod	aSyn yeast inh	TDP43 rescue
O=C(C1CC1)N1CCN(c2nc3ccccc3s2)CC1	i	-7%	-1%	-1	12%	-8%
CC1CCc2cc(F)cc3c2N1C(=O)C(C(=O)Nc1cnccn1)C3=O (centres undefined)	.	.	.	.	8%	.
COc1ccc(/C=N/N=C/c2ccc(OC)c(O)c2)cc1O	i	-13%	-2%	-1	-3%	13%
O=C(O)c1ccc(Nc2nc(-c3ccccc3)nc3ccccc23)cc1	i	2%	19%	0	-18%	22µM*
O=C(/C=C/c1ccnc2ccccc12)c1cccs1	i	-8%	-21%	0	2%	3.5µM*
CCOc1ccc(NC(=S)NCc2ccc3c(c2)OCO3)cc1	i	-5%	1%	-1	8%	?
Cc1cc(Br)c(NC(=O)COC(=O)C2CCCCC2)c(Br)c1	i	.	.	0	0%	16µM*
COc1ccc(/C(N)=N/OC(=O)C2CCCCC2)cc1	i	-23%	-1%	0	-10%	16µM*
O=C(Cc1ccccc1)Nc1nnc2n1CCS2	.	3%	.	.	-8%	23%
CCOC(=O)c1ccc(NS(=O)(=O)c2ccc(Br)s2)cc1	.	-4%	.	.	.	18µM*
CC(=O)Nc1cccc2c1Cc1cc([N+](=O)[O-])ccc1-2	i	.	.	0	9%	10%
CC(=O)OCC1OC(C#Cc2ccc(F)cc2F)C=CC1OC(C)=O (centres undefined)	.	-6%[15.3 µM]	.	.	.	.
O=C(Nc1ccc(Cl)cc1)N1CCC(c2nc(-c3ccccc3Cl)no2)CC1	i	8%	27%	2	14%	18µM*
CC(C)c1cccc(-c2csc(C(O)c3cccc(Cl)c3)n2)c1 (centres undefined)	i	.	.	-1	-44%	-28%
CCOC(=O)c1c(NC(C)=O)c2c3c(sc2n1Cc1cc(C)ccc1C)CCCC3	.	2%	.	.	.	22%
CC1CCC2C(=O)N3C(CCC(C)C3c3ccccc3Br)C(=O)N2C1c1ccc(C#CCN(C)C)cc1 (centres undefined)	.	-9%[15.3 µM]	.	.	.	.
O=c1c(Cl)cc(Cl)nn1-c1ccccc1	i	-5%	-1%	2	-1%	25µM*
O=C(NCCc1csc2nc(-c3cccc(F)c3)nn12)c1ccc(Br)o1	.	-15%	.	.	.	35µM*
O=C(O)c1ccc2c(c1)C1C=CCC1C(c1cc3c(cc1Br)OCO3)N2 (centres undefined)	i	-5%	11µM*	0	4%	?
Cc1ccc(C)c2nc3sc(C(=O)O)cc3cc12	i	17%	8%	0	-71%	14µM*
COc1ccc(Cl)cc1NC(=O)C(C)n1nnc2sc3c(c2c1=O)CCCC3 (centres undefined)	.	-5%	.	.	.	16%
COc1ccc2c(c1)Cc1sc(NC(=O)c3ccc(Cl)cc3)nc1-2	.	-19%	.	.	.	0%
S=C1NC(c2ccccc2)=NCN1c1ccccc1	i	-12%	1%	-3	0%	13µM*
CCn1c(SCc2nc(-c3ccccc3)no2)nnc1-c1cccs1	i	?	4%	0	6%	13µM*
COc1cc(C(=O)NCCc2csc(-c3ccc(Cl)cc3)n2)cc(OC)c1OC	.	-11%	.	.	.	22µM*
SMILES	Akt phos inh	Anesthetic bind	Mito fusion act	CCT chaperon mod	aSyn yeast inh	TDP43 rescue
O=C1c2ccccc2NC(c2ccc(-c3ccc(F)cc3)o2)N1O (centres undefined)	.	.	7%	.	.	.
COc1ccc(N(CCCN2C(=O)c3cccc4cccc(c34)C2=O)C(=O)c2ccncc2)cc1	i	?	8%	-3	-2%	-7%[9.22 µM]
O=C(N/N=C/c1sc(N2CCOCC2)nc1-c1ccccc1)c1ccccc1O	i	7%	9%	5	-6%	14µM*
Cc1ccc(NC(=O)Cn2c(-c3ccc4c(c3)OCO4)cn(-c3ccccc3)c2=O)cc1	.	-3%	.	.	.	0%
CCn1c(/C(C#N)=C/c2ccccc2Cl)nc2ccccc21	.	0%	-7%	.	.	18µM*
COc1cccc(NC(=O)Nc2ccc3nc(N4CCN(C)CC4)cc(C)c3c2)c1	.	5%	.	.	.	10%
O=C(OCc1c(Cl)cccc1Cl)c1cccnc1Cl	i	?	8%	0	7%	13µM*
Cc1c(NC(=O)c2cc(-c3ccco3)on2)c(=O)n(-c2ccccc2)n1C	i	-9%	2%	0	0%	-12%
c1ccc(-c2nc(-c3ccncc3)no2)cc1	i	-13%	-4%	-3	3%	5%
CC(C)c1ccc(C2=CC(c3cccc(Cl)c3)n3c(nc4ccccc43)N2)cc1 (centres undefined)	.	-8%	.	.	.	18µM*
O=C(Nc1ccc2c(c1)OCO2)c1cc(C2CCCN(C(=O)CCCc3ccccc3)C2)on1 (centres undefined)	.	.	.	2	17%	?
CNc1ccc(C=O)cc1Cl	.	.	.	.	-3%	.
O=C(NCCn1ccc2ccccc21)c1ccc(Cl)cc1	.	3%	.	.	.	29%
COc1ccc(N2C(=O)CC(Sc3n[nH]c(-c4ccccc4)n3)C2=O)cc1 (centres undefined)	i	1%	0%	-1	-8%	2µM*
COc1ccccc1N1CCN(C(=O)c2cc(=O)c3ccc(C)cc3o2)CC1	i	-12%	18%	0	-8%	?
CCn1c(COc2ccc(Cl)cc2)nnc1SC1CCc2ccccc2C1=O (centres undefined)	i	3%	18µM*	-1	?	11%
O=C(Nc1nc2ccccc2[nH]1)C1CC(=O)N(c2ccc3c(c2)OCCO3)C1 (centres undefined)	-112%*	-20%	-4%	-1	-1%	7%
N/C(=N\OC(=O)CC1CCCCC1)c1ccc(Br)cc1	i	-14%	-1%	-3	-19%	7.9µM*
Cc1ccc2nc(NC(=O)CN(C)S(=O)(=O)c3cccc4nsnc34)sc2c1	-101%*	-1%	-2%	0	-3%	-2%
COc1ccc(-c2nc(NC(=O)c3ccco3)sc2C)cc1	i	.	.	-1	-7%	0%
Cc1cc([N+](C)(C)C)cc(C)c1/C=C/c1ccnc2ccccc12	.	.	.	.	-40%	.

Assay outcomes: PubChem BioAssay, National Center for Advancing Translational Sciences (NCATS)
